# In the library only some 3.7% were active in any assay of this set; here they are far more common.
# FMDV inh – High Throughput Screening for Foot and Mouth Disease Virus Antivirals | FMDV antiviral cell-based qHTS | Potency, µM (titrated, usually from 57.9 µM), inactives show at the highest dose activity change, negative = inhibition, hits mostly inhibitors | 410,000 compounds, 1.2% hits | AID 1159524, 2015; calls by dose curve; tested in HEK293T cells; note: read-out not given here; nearly all actives have a fitted effect of over 45% in size
# Sm TGR block – qHTS Assay for the Inhibitors of Schistosoma Mansoni Peroxiredoxins; Schistosoma mansoni thioredoxin glutathione reductase (TGR), Q962Y6; purified TGR, DTNB reduction, TNB absorbance 405 nm; Potency, µM (highest dose often 114 µM), for inactives: at the highest dose activity change, negative = inhibition, hits mostly inhibitors; 360,000 compounds, 3% hits; AID 485364, 2010; note: nearly all actives have a fitted effect of over 60% in size
#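 Kinetic colorimetric format: TGR-catalysed, NADPH-driven DTNB reduction monitored via TNB absorbance. Enzyme dispensed at 20 nM; compound exposure 15 min at room temperature before reaction start.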
# RE007 growth inh – qHTS Assay for Inhibitors of the HIV-1 protein Vpr. S. pombe RE007 Vpr strain, BacTiter-Glo ATP luminescence, 24 h. Potency, µM (titrated, usually from 92.2 µM), for inactives: at the highest dose activity change, negative = less growth, hits mostly inhibitors. 360,000 compounds, 0.21% hits. AID 651644, 2012; active = well fitted falling curve with a large enough effect; inconclusive = small, poorly fitted or top-dose-only effect; inactive = no such curve, though single readings can be large or run the other way; note: nearly all actives have a fitted effect of over 50% in size
#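 Fission yeast strain RE007, carrying one chromosomally integrated HIV-1 vpr copy, was seeded at OD 0.01 in PMG+AL medium with 23 nL pinned compound. After 24 h at 30 °C and 99% humidity, viability was read by BacTiter-Glo luminescence.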
# Tb PYK inh – qHTS of Trypanosoma Brucei Inhibitors; TbPYK enzyme, Kinase-Glo Plus ATP luminescence, 45 min; Potency, µM (doses to about 76.8 µM), inactives show at the highest dose activity, negative = inhibition, hits mostly inhibitors; 410,000 compounds, 0.12% hits; AID 624173, 2012; note: nearly all actives have a fitted effect of over 50% in size
#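 In this concentration-response screen, enzyme-free wells defined baseline while DMSO plates tracked drift. Each reaction combined TbPYK, substrate, compound and 130 uM ADP for 45 min at room temperature. Kinase-Glo Plus luminescence gave the signal.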
# * = called active by the depositor; ? = inconclusive; / = not tested or not shown; ! = not confirmed by another sample; [ ] = dose if it differs, or a comment. Unless noted, calls come from the whole dose curve; as a rule, active = well fitted curve in the direction sought with a large enough effect; inconclusive = small, poorly fitted or top-dose-only effect, or another doubt; inactive = no such curve, though single readings can be large; an effect the other way counts as inactive or inconclusive. % is set by controls: 0 for no effect and ±100 for the full control effect; potency is the fitted concentration of half-maximal effect.
SMILES,FMDV inh,Sm TGR block,RE007 growth inh,Tb PYK inh
CCOC(=O)N1CCN(Cc2ccc3c(c2)CN(C(=O)c2cc(-c4ccccc4)on2)CCO3)CC1,28µM*,/,/,/
CC(=O)Nc1ccc(C(=O)COC(=O)CCS(=O)(=O)c2ccccc2)cc1,-2%,-16%,26%,-4%
Cc1c(C(=O)N2CCCC(c3ccccc3)C2)sc2ncnc(NCCc3ccccn3)c12 (centres undefined),-12%,/,/,/
COc1cc2c(cc1OC)C(c1ccc(-c3ccccc3Cl)o1)=NCC2,-11%,1%,-20%,?
CCC[C@]1(CCc2ccccc2)CC(O)=C([C@H](CC)c2cccc(NS(=O)(=O)c3ccc(C(F)(F)F)cn3)c2)C(=O)O1,/,/,/,4%
COc1ccc(N2CSC3=C(C#N)C(c4cc(OC)ccc4OC)CC(=O)N3C2)c(OC)c1 (centres undefined),-21%,?,-11%,7.9µM*
CCN1CCN(Cc2ccc(NC(=O)c3cc(NC(=O)c4cc5cccc(OC)c5o4)cc(OC)c3)cc2C(F)(F)F)CC1,40µM*!,23%,8%,1%
Cc1ccc(S(=O)(=O)c2nc(S(=O)(=O)c3ccc(C)cc3)c(NCc3ccco3)s2)cc1,20%,-34%,-8%,-8%
O=[N+]([O-])c1ccc(CS(=O)c2ccccc2)cc1 (centres undefined),8%,/,12%,-3%
O=C1CC(Nc2ccc(N3CCOCC3)cc2)C(=O)N1c1ccccc1F (centres undefined),-10%,40µM*,-6%,-17%
CCOc1ccc(C(=O)Nc2ccc3nc(SCC(=O)N(C)c4ccccc4)sc3c2)cc1,?,2%,/,-2%
O=C1CCCC2=C1C1O[C@](CCCCN3C(=O)c4ccccc4C3=O)(Cc3c1ccc1ccccc31)O2,/,6%[22.9 µM],/,/
CC(=O)c1ccc(N2CCN(C(=O)C3CCN(S(=O)(=O)c4cn(C)cn4)CC3)CC2)cc1,-6%,11%,/,-5%
COC(=O)N1CCC2(CC1)CN(c1ccccc1)C2,-7%,/,/,4%
O=C(CCC1N=C2c3ccccc3N=C(SCc3ccc(F)cc3)N2C1=O)NCc1ccco1 (centres undefined),-1%,25µM*,1%,-1%
CC1CCCN(c2ncnc3c2cnn3-c2ccc(F)cc2)C1 (centres undefined),18µM*,2%,/,1%
CCNC(=S)N/N=C/c1ccc(C(=O)O)cc1,-5%,-23%,-13%,-9%
Cn1cnc([N+](=O)[O-])c1S(=O)(=O)Oc1cccc2ccccc12,22µM*,/,-7%,1%
N#CCCn1cc(C(=O)Nc2ccc(C(=O)O)cc2)c(-c2cccc(Br)c2)n1,-13%,100µM*,-9%,1%
Cc1ccccc1NC(=O)COc1ccc2oc3c(c2c1)CCCC3,-7%,1%,/,-1%
Cc1ccc(-c2nn3c(C)nnc3s2)cc1NC(=O)c1ccc(-c2cccc(Cl)c2)o1,?,?,-8%,-1%
O=C(Nc1ccc2oc(-c3cccnc3)nc2c1)c1ccc(-c2cccc(Cl)c2)o1,?,35µM*,/,-7%
NC(=O)Nn1c(CCC(=O)O)ccc1-c1ccc(Cl)cc1,-14%,-32%,-18%,-3%
O=C(Cn1c(=O)oc2cc(S(=O)(=O)N3CCCCCC3)ccc21)Nc1ccc(F)cc1F,-18%,-12%,/,-3%
CN(Cc1ccc2c(c1)OCCO2)C(=O)CSc1ncnc2sccc12,40µM*,/,2%,-3%
SMILES,FMDV inh,Sm TGR block,RE007 growth inh,Tb PYK inh
Cc1cc(-c2n[nH]c(=S)n2/N=C/c2c[nH]c3ccccc23)n[nH]1,1%,21%,-6%,2.8µM*
C=CC#CC1(O)CC(C)[N+](C)(C)CC1C (centres undefined),-7%,13µM*,61%,-1%
COc1cccc(Cn2c(=O)c(-c3cccs3)nc3cnc(N4CCOCC4)nc32)c1,-24%,/,/,/
CCCSC1=C(C#N)C(c2cc(OC)ccc2OC)CC(=O)N1 (centres undefined),-18%,5%,-6%,2%
COc1ccc(C(C)=O)cc1COC(=O)c1cc(=O)c2ccccc2o1,-7%,1.8µM*,?,-1%
COc1cccc2sc(Nc3nnc(-c4ccc(F)cc4)o3)nc12,14%,-5%,-24%,-7%
Cc1ncc2c(c1CNC(=O)c1cncs1)CCN(C(=O)c1cccc(-c3cccc(F)c3)c1)C2,-4%,/,/,/
CCOc1ccc(C(c2c(O)cc(C)n(Cc3ccco3)c2=O)N2CCN(C)CC2)cc1 (centres undefined),-16%,7.9µM*,/,-11%
CCOc1ccc(NC(=O)c2nn(C)c3c2COc2ccccc2-3)cc1,13%,7.9µM*,/,1%
O=c1/c(=C/c2ccco2)sc2n1CN(c1cccc(Br)c1)CN=2,-14%,25µM*,15%,-4%
CCOc1ccc(N2C(=O)C(Cl)=C(N3CCOCC3)C2=O)cc1,-18%,22µM*,25%,-12%
Cc1cccc(NC(=O)c2ccc(N3C(=O)C4C5C=CC(C6CC56)C4C3=O)cc2)c1 (centres undefined),25µM*,0%,14%,-2%
C=C(CC)C(=O)c1ccc(OCC(=O)O)c(Cl)c1Cl,?,35µM*,3%,-7%
O=C(Nc1ccc(Cl)c([N+](=O)[O-])c1)c1ccc(NCCCN2CCOCC2)c([N+](=O)[O-])c1,8%,-9%,-3%,2%
O=C(Nc1cccnc1)c1ccc(-c2cc(Cl)ccc2Cl)o1,3%,/,-17%,5%
O=C1CC(N2CCOCC2)C(=O)N1CCN1C(=O)CC(N2CCOCC2)C1=O (centres undefined),11%,-24%,-7%,-1%
COCCCN(C(=O)c1ccco1)c1nc(-c2cc(OC)ccc2OC)cs1,?,89µM*,11%,4%
CCCN1C(=O)/C(=C/c2nc3ccccc3c(=O)[nH]2)c2ccccc21,0%,3%,-4%,-9%
O=C1C(Nc2ccccc2)=C/C(=N/S(=O)(=O)c2cccs2)c2ccccc21,?,?,?,-21%
O=C1CN(C(=O)CSc2nc(-c3ccccc3)cs2)c2ccccc2N1,?,-3%,3%,5%
CCCN1CCN(C(=O)c2cnn(-c3ncc4c(n3)-c3ccccc3CCC4)c2COC)CC1,-12%,/,/,/
CNC(=O)Oc1ccc(-c2cn3cc(Cl)ccc3n2)cc1,?,35µM*,-25%,-11%
COc1ccccc1C1CN(Cc2cccc3nccnc23)Cc2ccccc2O1 (centres undefined),-8%,/,/,/
O=C(NCCc1ccc(Cl)cc1)C(=O)NCC(c1cccs1)S(=O)(=O)c1cccs1 (centres undefined),?,25µM*,/,-7%
CC(=O)N1CCc2cc(C(=O)CN3CCN(c4ccccn4)CC3)ccc21,-9%,35µM*,-14%,0%
CCN1C(=O)[C@H]2[C@@H](c3ccc(-c4ccc(F)cc4)c(OC)c3)N[C@@](C)(C(=O)OC)[C@H]2C1=O,0%,16µM*,-25%,-7%
CN(C)c1ccc(N=NS(=O)(=O)O)cc1,/,/,/,-6%[157 µM]
